# In PubChem BioAssay (NCATS):
# Results filed as inconclusive are left out. Calls of active or inactive are those of the source. Calls follow the shape of the dose curve; as a rule, active = well fitted cell-killing curve with a large enough effect; inconclusive = small, poorly fitted or top-dose-only effect, or effect the other way; inactive = flat fitted curve, though single readings scatter.
# Test system: OV90
# Test: Primary qHTS to identify gynecologic anti-cancer compounds using libraries of approved drugs and bioactive compounds (AID 1345084); also: nearly all actives have a fitted effect of over 55% in size
# Conditions: Gynecologic cancer cell panel viability, ATPlite luminescence, 48 h; series mostly up to 57.5 µM
# How it was run: (§1)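 Cells, 1,000 per well, plated 16 h, then exposed 48 h at 37 C to compounds. Viability by ATPlite luminescence after 15 min at room temperature.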
# % is scaled to controls: 0 for no effect and ±100 for the full control effect; potency is read from the fitted curve at half-maximal effect.
row,SMILES,Potency
1,CC(=O)O[C@H]1[C@H](O)C[C@@]2(C)C(CC[C@]3(C)C2CC=C2C4CC(C)(C)CC[C@]4(C(=O)O)CC[C@]23C)C1(C)C (stereo partly drawn),inactive
2,COC(=O)C1=CO[C@@H](O[C@@H]2O[C@H](CO)[C@@H](O)[C@H](O)[C@H]2O)[C@H]2[C@@H]1C=C[C@]21C=C([C@H](C)OC(=O)/C=C/c2ccc(O)cc2)C(=O)O1,inactive
3,Oc1cccc(C2NC(=S)Nc3cccc(F)c32)c1 (stereo not drawn),inactive
4,COc1ccc(CCc2nc3c(C)c(-c4c(C)noc4C)c(C)cc3n2CCN2CCOCC2)cc1,inactive
5,CC[C@@H](C)Nc1cc(C(=O)NC2CC3CCC(C2)N3c2ccc(C(=O)C3CC3)cn2)c(C)cc1C(N)=O (stereo partly drawn),0.316 µM (active)
6,Oc1ccc(-c2cnc3ccc(NCc4ccco4)nn23)cc1,inactive
7,Cc1ccc(C(=O)Nc2ccc(CN3CCN(C)CC3)c(C(F)(F)F)c2)cc1C#Cc1cnc2[nH]ncc2c1,3.16 µM (active)
8,Cc1nc2ccc(-n3ncc(C(=O)c4cc5ccccc5[nH]4)c3N)cc2[nH]1,14.1 µM (active)
9,C=C1C(=O)O[C@@H]2C(OC(=O)/C(C)=C\C)/C(C)=C\C(=O)/C=C(\C)C[C@H](O)[C@@H]12 (stereo partly drawn),inactive
10,Cc1cc2ncc(C(=O)NCC(C)(C)NCC(=O)N3CCC[C@H]3C#N)cn2n1,inactive
11,O=C(Nc1ccccc1Cl)c1cnc2ccc(C3CCNCC3)cn12,7.94 µM (active)
12,N#CC(CCCN1CCC(O)(c2ccc(Cl)cc2)CC1)(c1ccccc1)c1ccccc1,15.8 µM (active)
13,C=C1[C@@H](OC(C)=O)CC[C@@]2(C)[C@@H](OC(C)=O)[C@H](OC(C)=O)C3=C(C)C[C@H](OC(=O)C(C)CC)[C@@H]([C@@H](OC(C)=O)[C@H]12)C3(C)C (stereo partly drawn),inactive
14,COC(=O)N1CCC(n2ncc3c(N4CCOCC4)nc(-c4ccc(NC(=O)NC5CC5)cc4)nc32)CC1,0.501 µM (active)
15,CN1CCN(c2ccc(OC(F)(F)F)c(Nc3ncc4c(n3)-c3c(c(C(N)=O)nn3CCO)CC4)c2)CC1,inactive
16,COCc1c(Cl)ccc2c1CC[C@H]2c1ncc[nH]1,inactive
17,CC(=O)OC1[C@H]2[C@@H](C[C@@H](C)[C@@H]3C=CC(=O)[C@@]13C)OC(=O)[C@@H]2C (stereo partly drawn),inactive
18,COc1cc(NC(=O)c2cccc(-n3cc(NC(=O)Nc4cccc(C)c4)cn3)c2)cc(OC)c1OC,inactive

# Test system: PA-1
# Test: as above
# Conditions: Gynecologic cancer cell panel viability, ATPlite luminescence, 48 h; series mostly up to 57.5 µM
# How it was run: as §1
SMILES,Potency,"activity change, negative = cytotoxicity"
COc1ccc(-c2cc3onc(-c4ccncc4)c3c(=O)n2C)cc1,inactive,
C=CC(=O)N1CCC[C@@H](n2nc(-c3cccc(C(=O)Nc4ccc(C(C)C)c(C)c4)c3)c3c(N)ncnc32)C1,inactive,
COC(=O)C1=CO[C@@H](O[C@@H]2O[C@H](CO)[C@@H](O)[C@H](O)[C@H]2O)[C@H]2[C@@H]1C=C[C@]21C=C([C@H](C)OC(=O)/C=C/c2ccc(O)cc2)C(=O)O1,12.6 µM (active),
C/C1=C\CCC2=CC(OC2=O)C(C)(C)/C=C/C1=O (stereo not drawn),31.6 µM (active),
CC[C@@H](C)Nc1cc(C(=O)NC2CC3CCC(C2)N3c2ccc(C(=O)C3CC3)cn2)c(C)cc1C(N)=O (stereo partly drawn),0.355 µM (active),
Oc1ccc(-c2cnc3ccc(NCc4ccco4)nn23)cc1,28.2 µM (active),
C=CS(=O)(=O)NC1CCN(C(=O)CNc2cc(I)c(Cl)cc2OC)CC1,10 µM (active),
CCN1CCN(Cc2ccc(NC(=O)c3ccc(C)c(Oc4ncnc5[nH]c(C)cc45)c3)cc2C(F)(F)F)CC1,31.6 µM (active),
C=CC(=O)Nc1cccc(Nc2nc(Nc3ccc(OCCOC)cc3)ncc2F)c1,10 µM (active),
C=C1C(=O)O[C@@H]2C(OC(=O)/C(C)=C\C)/C(C)=C\C(=O)/C=C(\C)C[C@H](O)[C@@H]12 (stereo partly drawn),10 µM (active),
O=C(c1ccccc1)c1c(O)cc(O)cc1O[C@@H]1O[C@H](CO)[C@@H](O)[C@H](O)[C@H]1O,11.2 µM (active),
O=C(Nc1ccccc1Cl)c1cnc2ccc(C3CCNCC3)cn12,0.891 µM (active),
Nc1ncnc2c1c(-c1ccc(Oc3ccccc3)cc1)nn2[C@@H]1CCCNC1,25.1 µM (active),
N#CC(CCCN1CCC(O)(c2ccc(Cl)cc2)CC1)(c1ccccc1)c1ccccc1,inactive,
O=C(NC1CCN(CCCCC2(C(=O)NCC(F)(F)F)c3ccccc3-c3ccccc32)CC1)c1ccccc1-c1ccc(C(F)(F)F)cc1,31.6 µM (active),
COc1c(C)cnc(Cn2cc(C#CCC(C)(C)O)c3c(Cl)nc(N)nc32)c1C,0.282 µM (active),
O=c1ccc2ccc(OCCCCN3CCN(c4cccc5sccc45)CC3)cc2[nH]1,inactive,
CC1(C)CC[C@]23CO[C@@]4(CCC5[C@@]6(C)CC[C@H](O[C@@H]7OC[C@H](O[C@@H]8O[C@H](CO)[C@@H](O)[C@H](O)[C@H]8O[C@@H]8OC[C@@H](O)[C@H](O)[C@H]8O)[C@H](O)[C@H]7O[C@@H]7O[C@H](CO)[C@@H](O)[C@H](O)[C@H]7O)[C@@](C)(CO)C6CC[C@@]5(C)[C@]4(C)C[C@H]2O)[C@@H]3C1 (stereo partly drawn),,-25.5% [at 11.6 µM] (inactive)
COC(=O)N1CCC(n2ncc3c(N4CCOCC4)nc(-c4ccc(NC(=O)NC5CC5)cc4)nc32)CC1,1.41 µM (active),
CCCc1cc(C)[nH]c(=O)c1CNC(=O)c1cc(-c2ccnc(N3CCN(C)CC3)c2)cc2c1cnn2C(C)C,25.1 µM (active),
CN1CCN(c2ccc(OC(F)(F)F)c(Nc3ncc4c(n3)-c3c(c(C(N)=O)nn3CCO)CC4)c2)CC1,0.282 µM (active),
COc1cccc(-c2cc(F)ccc2C2Cc3nc(N)nc(C)c3C(=O)N2)n1 (stereo not drawn),0.355 µM (active),
COc1cc(-n2cnc3cc(-c4ccc(Cl)cc4)sc3c2=O)ccc1OCCN1CCCC1,22.4 µM (active),
CC(=O)OC1[C@H]2[C@@H](C[C@@H](C)[C@@H]3C=CC(=O)[C@@]13C)OC(=O)[C@@H]2C (stereo partly drawn),35.5 µM (active),
COc1cc(NC(=O)c2cccc(-n3cc(NC(=O)Nc4cccc(C)c4)cn3)c2)cc(OC)c1OC,inactive,
